Shown are actives, neighbours in structure and some others; about 8.1% of the full set was active somewhere.
MCF10A rereplic: DNA re-replication induction in MCF 10a cells; AID 624296; 2.9% of 350,000 active; MCF 10A DNA re-replication, Hoechst nuclear intensity, 48 h; Potency, µM (series often up to 46.1 µM), for inactives: at the highest dose activity, positive = re-replication, most hits filed as activators; note: % of control where 0% means no effect; nearly all actives have a fitted effect of over 50% in size
SW480 rereplic: DNA re-replication induction in SW480 cells. SW480 DNA re-replication, Hoechst DNA content imaging, 48 h. Potency, µM (top dose mostly 46.1 µM), inactives show top-dose re-replication activation, hits mostly activators. 1.8% of 340,000 active; note: % of control where 0% means no effect; nearly all actives have a fitted effect of over 55% in size
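Image-based read-out: total Hoechst fluorescence of nuclei (405 nm excitation, 500-530 nm emission), with hits raising the fraction of high-intensity nuclei. SW480 colon cells incubated 48 hr with compounds at 37 C.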
KB-3-1 cytotox: KB-3-1 parental cell cytotoxicity; Potency, µM (doses to about 46.1 µM), most hits filed as cytotoxic; KB-3-1 viability, CellTiter-Glo ATP luminescence, 72 h; AID 1347075; 1.4% of 400,000 active; note: % is set by controls: 0 for no effect and ±100 for the full control effect; nearly all actives have a fitted effect of over 60% in size
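Using CellTiter-Glo luminescence, growth of non-resistant KB-3-1 adenocarcinoma cells is assessed 72 h after pin-tool compound addition at 37 °C. Normalized responses across the concentration series yield fitted curves.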
KB-V1 MDR tox: kills drug-selected multidrug resistant KB-V1 cells; 3.4% of 400,000 active; Potency, µM (highest dose often 46.1 µM), actives largely listed as cytotoxic; KB-V1 MDR cells viability, CellTiter-Glo, 72 h; note: % is set by controls: 0 for no effect and ±100 for the full control effect; nearly all actives have a fitted effect of over 60% in size
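Cytotoxicity toward P-gp-expressing KB-V1 cells was determined as loss of CellTiter-Glo luminescence after 72 h at 37 degrees C. Compounds were tested in quantitative HTS format across a concentration range, with curves fitted to normalized data.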
ELG1 repair inh: ELG1-dependent DNA repair inhibition; 2.3% of 330,000 active; Potency, µM (top dose mostly 46.1 µM), without a hit: at the highest dose activity change, negative = inhibition, hits mostly inhibitors; HEK293T ELG1-luciferase reporter, luminescence, 16 h; DNA damage induced by 5-fluorouridine; AID 504467; note: % is set by controls: 0 for no effect and ±100 for the full control effect; nearly all actives have a fitted effect of over 55% in size
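Step one: seed 2,000 cells per well. Step two: pin-transfer compound or DMSO alongside 5-fluorouridine. Step three: incubate 16 hr, 37 °C, 5% CO2. Step four: add ONE-Glo, wait 30 min, read luminescence.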
* = called active by the depositor; ! = not confirmed by another sample; [ ] = dose if it differs, or a comment. Calls come from the whole dose curve; as a rule, active = well fitted curve in the direction sought with a large enough effect; inconclusive = small, poorly fitted or top-dose-only effect, or another doubt; inactive = no such curve, though single readings can be large; an effect the other way counts as inactive or inconclusive. Potency is the fitted concentration of half-maximal effect.

Screening CCOC(=O)c1c(C)[nH]c(C)c1C(=O)COC(=O)/C=C/c1ccc(OC)cc1 returned MCF10A rereplic 8%, SW480 rereplic 16µM*, KB-3-1 cytotox inconclusive, KB-V1 MDR tox 13µM* and ELG1 repair inh inconclusive.
COc1ccc(C(=O)/C=C/c2ccc(N3CCCCC3)c([N+](=O)[O-])c2)cc1 was read as MCF10A rereplic 8.2µM*, SW480 rereplic inconclusive, KB-3-1 cytotox inconclusive, KB-V1 MDR tox inconclusive and ELG1 repair inh -20%.
For CC(C)c1cc(NCC2CCCO2)n2c(nc3ccccc32)c1C#N (stereo not drawn) the results were MCF10A rereplic inconclusive, SW480 rereplic inconclusive, KB-3-1 cytotox inactive, KB-V1 MDR tox inconclusive and ELG1 repair inh 16µM*.
Screening O=C(c1cn(-c2ccccc2)nc1-c1cccs1)N1CCOCC1 returned MCF10A rereplic 1%, SW480 rereplic -2%, KB-3-1 cytotox inactive, KB-V1 MDR tox inconclusive and ELG1 repair inh 1%.
For C[C@H](CO)N1C[C@H](C)[C@@H](CN(C)C(=O)c2ccccc2)Oc2cc(C#C[C@@H](C)O)ccc2S1(=O)=O the results were KB-3-1 cytotox inactive and KB-V1 MDR tox inactive.
`Cc1cccc(NC(=O)CSc2nc3ccccc3c3nc(CCc4c(C)n[nH]c4C)nn23)c1` gave MCF10A rereplic 7.3µM*, SW480 rereplic inconclusive, KB-3-1 cytotox inconclusive, KB-V1 MDR tox 23µM*! and ELG1 repair inh inconclusive.
Screening COc1ccc(N(CC(=O)NCc2ccco2)S(=O)(=O)c2ccc(C)cc2)cc1 returned MCF10A rereplic inconclusive, SW480 rereplic inconclusive, KB-3-1 cytotox inactive, KB-V1 MDR tox inconclusive and ELG1 repair inh -2%.
CN(C)S(=O)(=O)c1cccc(NC(=O)COC(=O)/C=C/c2ccc(Br)o2)c1 was read as MCF10A rereplic 1%, SW480 rereplic -2%, KB-3-1 cytotox inactive, KB-V1 MDR tox inactive and ELG1 repair inh 6%.
`CCCC(=O)N1CCN(c2ccc(NC(=O)c3ccc([N+](=O)[O-])o3)cc2)CC1` gave MCF10A rereplic inconclusive, SW480 rereplic 7%, KB-3-1 cytotox inactive, KB-V1 MDR tox inconclusive and ELG1 repair inh inconclusive.
`Cc1ccc(C(=O)/C=C/c2ccccc2[N+](=O)[O-])cc1` gave MCF10A rereplic 16µM*, SW480 rereplic inconclusive, KB-3-1 cytotox inactive, KB-V1 MDR tox inactive and ELG1 repair inh inconclusive.
For Cn1c(=O)c2c(nc(NCCNC(=O)c3ccco3)n2Cc2ccc(F)cc2)n(C)c1=O the results were MCF10A rereplic 2%, SW480 rereplic -6%, KB-3-1 cytotox inconclusive, KB-V1 MDR tox inconclusive and ELG1 repair inh inconclusive.
For O=C(Nn1c(SCc2ccc(F)cc2)nc2ccsc2c1=O)c1ccccc1 the results were MCF10A rereplic inconclusive, SW480 rereplic -3%, KB-3-1 cytotox inactive, KB-V1 MDR tox 4.1µM* and ELG1 repair inh 22%.
For CC(C)N1C/C(=C/c2cccnc2)C(=O)/C(=C/c2cccnc2)C1 the results were MCF10A rereplic 1.2µM*, SW480 rereplic inconclusive, KB-3-1 cytotox inconclusive, KB-V1 MDR tox 15µM* and ELG1 repair inh inconclusive.
Clc1cc2cccnc2c2ccccc12 was read as MCF10A rereplic -9%, SW480 rereplic -7%, KB-3-1 cytotox inactive, KB-V1 MDR tox inactive and ELG1 repair inh -4%.
For Cc1cc(NC(=O)Nc2cccc([N+](=O)[O-])c2)no1 the results were MCF10A rereplic -6%, SW480 rereplic -153%[1.84 µM], KB-3-1 cytotox inactive, KB-V1 MDR tox inactive and ELG1 repair inh -11%.
Screening COC(C[C@@H]1O[C@H]1[C@@H](O)[C@@H](C)OCc1ccccc1)OC returned MCF10A rereplic -25%, SW480 rereplic -5%, KB-3-1 cytotox inactive, KB-V1 MDR tox inactive and ELG1 repair inh 1%.
Screening Cc1c(C)n(CCCN(C)C)c2ncnc(Nc3ccccc3)c12 returned MCF10A rereplic inconclusive, SW480 rereplic -21%, KB-3-1 cytotox inactive, KB-V1 MDR tox inactive and ELG1 repair inh inconclusive.
For COC(=O)[C@@]12C[C@@H](CC(=O)NCCc3ccccc3OC)C(=O)N(Cc3cccc4ccccc34)C1=CCC(C)(C)C2 the results were KB-3-1 cytotox inconclusive and KB-V1 MDR tox 23µM*.

Screening results from PubChem.
